Screening data deposited in PubChem by National Center for Advancing Translational Sciences (NCATS).
Rows were chosen to be rich in hits. Some 17% of all compounds tested hit in one or more screens of this group.
HT1080 IDH1KD tx – toxicity to HT-1080 IDH1 knockdown cells (counter line) | HT-1080 IDH1 knockdown viability, ATP luminescence, 48 h | Potency, µM (titrated, usually from 46.1 µM), most hits filed as cytotoxic | hit rate 2% among 360,000 | AID 686971
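After a 2 h attachment period, IDH1KD HT-1080 cells took pin-transferred compound for 48 h at 37 °C; ATP-based luminescence after 10 min room-temperature reagent incubation reported viability.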
TDP1 cell CPT – growth inhibition of DT40 Tdp1-/-;hTDP1 cells with camptothecin (screen for TDP1 inhibitors); hit rate 12% among 420,000; AID 686979; Potency, µM (top dose mostly 46.2 µM), actives largely listed as inhibitors; chicken DT40 Tdp1-/-;hTDP1 cells + 20 nM CPT, ATP luminescence, 48 h; note: nearly all actives have a fitted effect of over 55% in size
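Chicken DT40 Tdp1-/- cells stably complemented with human TDP1 were seeded at 400 cells/well in medium containing 20 nM camptothecin, exposed to pin-transferred compounds, and grown at 37 °C for at least 48 hr. Viability was read as ATP luminescence.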
TGFb SMAD3 inh – inhibitors of TGF-b signaling | HepG2 CAGA-GFP TGF-b/SMAD3 reporter, GFP fluorescence, 18 h; TGF-beta stimulated, 500 pg/mL final | hit rate 1.2% among 410,000 | Potency, µM (series often up to 46.1 µM), actives largely listed as inhibitors; note: nearly all actives have a fitted effect of over 65% in size
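Cell-based qHTS in HEPG2 carrying a CAGA-GFP Smad reporter; compounds added before 500 pg/mL final TGF-beta, 18 h incubation at 37 degrees C, GFP fluorescence quantified per cell by imaging cytometry.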
DT40 TDP1 no CPT – qHTS for Inhibitors of human tyrosyl-DNA phosphodiesterase 1 (TDP1): qHTS in cells in absence of CPT. DT40 Tdp1-/- hTDP1 cells, no CPT, ATP luminescence, 48 h. Potency, µM (doses to about 46.2 µM), most hits filed as inhibitors. hit rate 15% among 420,000; note: nearly all actives have a fitted effect of over 55% in size
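A cellular qHTS used chicken DT40 cells lacking endogenous Tdp1 but carrying stably transfected human TDP1. Compounds were applied without camptothecin, and cell growth kinetics were judged by ATP-dependent luminescence after ≥48 hr.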
HT1080NT lethal – kills 2HG-producing HT-1080-NT fibrosarcoma cells. hit rate 1.6% among 360,000. HT-1080-NT fibrosarcoma viability, CellTiter-Glo ATP luminescence, 48 h. Potency, µM (highest dose often 46.1 µM), actives largely listed as cytotoxic;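 note: NT is the 2HG producing partner of a matched IDH1 knockdown line; nearly all actives have a fitted effect of over 55% in size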
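Viability by CellTiter-Glo luminescence after 48 h compound exposure at 37C of HT-1080-NT cells (750/well, RPMI, 5% FBS). % activity scaled between DMSO wells and medium-only wells, then curve-fitted and categorized by curve class.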
HepG2 tox – counter-screen for TGF-b inhibitors: cytotoxicity in HepG2 cells; HepG2 CAGA-GFP viability, ATP luminescence, 18 h; Potency, µM (series often up to 46.1 µM), usual class: cytotoxic; hit rate 0.76% among 410,000; AID 588856
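HepG2 CAGA-GFP cells (1000/well, DMEM with 1% FBS) received compound, then TGF-beta at 500 pg/mL final, and were incubated 18 hours at 37 degrees C. Viability was read by CellTiter-Glo luminescence. Media-only wells were set as complete cell-killing and DMSO as no toxicity.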
A number is an active result; . = inactive; ? = inconclusive; / = no result given; ! = not active in a repeat; [ ] = another dose, or the depositor's remark. Calls come from the whole dose curve; as a rule, active = well fitted curve in the direction sought with a large enough effect; inconclusive = small, poorly fitted or top-dose-only effect, or another doubt; inactive = no such curve, though single readings can be large; an effect the other way counts as inactive or inconclusive.

SMILES	HT1080 IDH1KD tx	TDP1 cell CPT	TGFb SMAD3 inh	DT40 TDP1 no CPT	HT1080NT lethal	HepG2 tox
CC1(C)CC(C(CC(=O)Nc2nccs2)c2ccccc2)CCO1 (stereo not drawn)	.	?	.	18µM	.	.
O=C(CSc1nc2ccccc2s1)NNC(=O)Nc1ccc(Cl)c(Cl)c1	.	.	.	.	.	.
CCN1CCN(c2ccc(S(=O)(=O)N3CCOCC3)cc2NC(=O)C(C)Oc2ccc(Cl)cc2)CC1 (stereo not drawn)	.	?	.	18µM	.	.
CCCS(=O)(=O)NCc1c(C)ncc2c1CCN(C(=O)c1c(F)ccc(F)c1F)C2	/	.[9.04 µM]	/	.	/	/
O=C1CN(C(=O)COC(=O)CCc2ccccc2O)c2ccccc2N1	.	.	.	.	.	.
Cc1cc(/C=C2/SC(=S)N(c3cccc(Cl)c3)C2=O)c(C)n1-c1cccnc1	3.3µM	2.6µM	?	2.1µM	?	.
Cc1cc(-c2ccc(S(=O)(=O)Nc3cc(Cl)ccc3C)s2)on1	/	4.61µM	.	2.91µM	/	.
Cc1cc(NC(=O)CSc2nc(-c3ccco3)cc(C(F)(F)F)n2)no1	0.52µM	0.58µM	.	0.73µM	0.58µM	.
O=C(Cc1cccs1)NCCS(=O)(=O)N1CCN(c2ccccc2F)CC1	?	7.31µM	.	5.8µM	?	.
CC(=O)Nc1cc(-c2ccc(C(=O)N3CCOCC3)cc2)cn2c(-c3ccc(S(C)(=O)=O)cc3)cnc12	.	16µM	.	13µM	.	.
CCOC(=O)c1c(C)[nH]c(C(=O)OCC(=O)N2c3ccccc3CC2C)c1C (stereo not drawn)	.	?	.	18µM	.	.
Cc1cc(C(F)(F)F)c(C#N)c(SCC(=O)Nc2nc3ccccc3s2)n1	18µM	?	.	18µM	?	.
O=C(N/N=C/c1c(O)n(Cc2ccccc2)c(=O)c2ccccc12)c1cccnc1	14.6µM	?	.	9.2µM	13µM	.
CCOC(=O)N1CCC(N2Cc3cccc(C(=O)Nc4cc(F)ccc4F)c3C2=O)CC1	.	?	.	?	.	.
CC(=O)c1c(C)nc(-c2ccc(Cl)cc2)nc1NC(=O)C(C)C	.	.	.	.	.	.
Cc1ccccc1NC(=O)CCC(=O)N/N=C/c1ccncc1	.	.	.	.	.	.
O=C(O)Cc1ccc2c(c1)N(S(=O)(=O)c1cccc(C(F)(F)F)c1)CC(C(=O)O)O2 (stereo not drawn)	.	.	.	.	.	.
Cc1cnc(C)c(-c2cccc3c2OC(CNC(=O)CN2C(=O)c4ccccc4C2=O)C3)n1 (stereo not drawn)	/	.	/	.	/	/
CC(C)NC(=S)N/N=C1\CCCCc2ccccc21	.	?	?	20.6µM	.	.
Cc1ccc(Cc2c(-c3ccc(Cl)cc3)nc3c(C)cc(Br)cn23)cc1	16.4µM	23.1µM	?	16.4µM	?	.
COc1ccc(-c2cn3nc(N4CCCC(C(=O)Nc5cc(Cl)ccc5OC)C4)sc3n2)cc1 (stereo not drawn)	/	?	.	?	/	.
COc1ccc(OCc2nnc(SCC(=O)Nc3cccc(C(C)=O)c3)o2)cc1	.	.	.	.	.	.
COc1ccc([N+](=O)[O-])cc1NC(=O)C(C)Sc1nc(-c2ccccc2)cs1 (stereo not drawn)	.	18µM	.	?	.	.
CCn1c(-c2ccccc2F)nc2cc(C(=O)N3CCNC(=O)C3CC(=O)OC)cc(NC(C)=O)c21 (stereo not drawn)	/	.[9.04 µM]	/	.	/	/
CCN(CC)c1ccc(N=Nc2ccc(S(=O)(=O)N(C)C)cc2)c(S(=O)(=O)NCC[n+]2ccccc2)c1	/	.	/	.	/	/
SMILES	HT1080 IDH1KD tx	TDP1 cell CPT	TGFb SMAD3 inh	DT40 TDP1 no CPT	HT1080NT lethal	HepG2 tox
O=C(CSc1nnc(CNC(=O)c2ccco2)o1)Nc1ccc(Br)cc1	.	.	.	.	.	.
O=C(c1cc(COc2ccc(F)c(F)c2)on1)N1CCN(C2CCCCC2)C(=O)C1	.	?	?	23µM	.	.
COc1cccc(OC)c1OCCNCC1COc2ccccc2O1 (stereo not drawn)	?	14.6µM!	.	?	.	.
Cc1ccc(S(=O)(=O)N2CCN(CC(=O)N/N=C/c3ccco3)CC2)cc1	.	.	.	.	.	.
O=C(c1ccncc1)N1CCN(c2cc(-c3ccccc3)nc3cc(-c4cccc(Cl)c4)nn23)CC1	.	12µM	.	7.3µM	.	.
CN(C)CCN(C(=O)c1cccc(Cl)c1)c1nc2c(Cl)cccc2s1	.	.	.	?	.	.
CCN(CC)C(=O)CC(c1ccccc1)c1ccco1 (stereo not drawn)	.	.	.	.	.	.
Cc1ccc2nc(N3CCCCCC3)c(CN(CC3CCCO3)C(=O)c3cncs3)cc2c1 (stereo not drawn)	/	.[9.04 µM]	/	.	/	/
COc1ccc(NC(=O)c2ccc(Cl)nc2)cc1S(=O)(=O)N1CCOCC1	.	16µM	.	23µM	.	.
Cn1c2ccccc2c2ccc3c(c21)C(=O)C=CC3=O	.	0.41µM	.	0.52µM	.	.
Cc1cc(C(=O)N/N=C/c2ccc(N(C)C)cc2)c2ccccc2n1	3.3µM	2.9µM	.	4.1µM	3.7µM	.
CCOc1ccccc1C1CC(c2ccc(F)cc2)Nc2nc(N)nn21 (stereo not drawn)	.	1.2µM	.	?	.	.
Nc1ccnc2c1ncn2[C@@H]1O[C@H](CO)[C@@H](O)[C@H]1O	/	12µM	/	4.6µM	/	/
Cc1ccc(Cc2c(-c3cccc(Cl)c3)nc3cc(C)c(Br)c(C)n23)cc1	.	.	.	?	.	.
N=c1ccn(Cc2ccc(F)cc2)cc1	.	?	.	10.3µM	?	.
CC(NC(=S)NC1CCCCC1)c1ccc(C(C)(C)C)cc1 (stereo not drawn)	23µM	9.2µM	?	?	.	.
COc1ccc(C(=O)N(Cc2ccccc2)Cc2ccc(OC)c(COc3ccc(NC(C)=O)cc3)c2)cc1	.	?	/	22.4µM	.	/
CCc1cccc(NC(=O)c2ccc3c(c2)N(Cc2cccc(Cl)c2)C(=O)c2ccccc2S3=O)c1 (stereo not drawn)	/	.	.	.	/	.
CCN(CC)C(=O)Cn1c(SCC(=O)Nc2ccc(C)c(C)c2)nc2ccccc21	/	?	.	?	/	.
COc1ccc(CC(=O)NNC(=O)c2ccc(Br)o2)cc1	.	.	.	.	.	.
Cc1c(Cl)cccc1NC(=S)NN1CCOCC1	.	.	.	.	.	.
COc1ccc(C(=O)CC2(O)C(=O)N(Cc3cccc(C(F)(F)F)c3)c3ccccc32)cc1 (stereo not drawn)	/	/	?	/	/	.
